Experimental data published in PubChem BioAssay AID651635 (National Center for Advancing Translational Sciences (NCATS), 2012).
The whole screen tested about 400,000 compounds, of which about 1,900 (0.47%) were called active. Inconclusive results (about 14%) are left out. The call rests on the fitted dose curve; in most records, active means well fitted cell-killing curve with a large enough effect; inconclusive means small, poorly fitted or top-dose-only effect, or effect the other way; inactive means no such curve, though single readings can be large or run the other way. The full list was thinned out, with actives kept by preference.

Assay: Viability Counterscreen for Primary qHTS for Inhibitors of ATXN expression; further: nearly all actives have a fitted effect of over 40% in size
Settings: S2 cells (HEK-293 line with an ATXN2-luciferase reporter) viability, CellTiter-Fluor protease fluorescence, 24 h; series mostly up to 56.7 µM; activity change, negative = cytotoxicity: at the top concentration
Potency means the concentration at half of the fitted maximal effect.

Structure (SMILES)	activity change, negative = cytotoxicity	Potency
C=CCC[C@@H](Cc1ccc(F)cc1)C(=O)O[C@H](CNC(=O)[C@H](CC=C)CC(=O)N(CCO)Cc1ccccc1)c1ccccc1	–	25.1 µM (active)
NNc1nnc(Cc2ccncc2)c2ccccc12	-5.09% (inactive)	–
CO/N=C(/C(=O)N[C@@H]1C(=O)N2C(C(=O)O)=C(Cn3nnc(C)n3)CS[C@H]12)c1csc(N)n1	-4.23% (inactive)	–
O=C(CCl)Nc1cccc(CP(=O)(c2ccccc2)c2ccccc2)c1	–	14.1 µM (active)
C=C1C(=O)[C@]23C[C@H]1CCC2[C@@]1(C)C(C[C@@H]3O)[C@](C)(C(=O)O)CC[C@@H]1O (some centres not stated)	–	15.8 µM (active)
CC(=O)NC(Cc1c[nH]c2ccccc12)C(=O)NCCc1ccccc1 (configuration not stated)	22% (inactive)	–
Cc1ccc(F)cc1S(=O)(=O)N1CCC(c2nc3ccccc3s2)CC1	-17.6% (inactive)	–
COc1ccc(CCN2C(=O)C(C)=C(C)C2=O)cc1OC	-20.2% (inactive)	–
CC1(C)OC(=O)C2=C(C[C@@H](C3CCCCC3)O[C@@H]2c2ccc(Cl)cc2)O1	-14.4% (inactive)	–
CC(=O)Nc1ccc(C=CC(=O)c2ccc([N+](=O)[O-])cc2)cc1	-35.6% (inactive)	–
CC1Cc2[nH][nH]c(=O)c2C(C2CCCC2)O1 (configuration not stated)	-24.8% (inactive)	–
COCCCNC(=S)N(Cc1ccccc1)Cc1ccc(F)cc1	-7.99% (inactive)	–
NC(=O)NC(CC(=O)NNC(=O)c1ccccn1)c1ccc(Cl)cc1 (configuration not stated)	-27.3% (inactive)	–
COc1ccc(F)c(CN2CCC3(CCC(CNC(=O)c4ccn(C)n4)O3)CC2)c1 (configuration not stated)	-17% (inactive)	–
CCCCN1C(=O)C(C)=C(C)C1OCCc1ccc(OC)c(OC)c1 (configuration not stated)	-10.5% (inactive)	–
CN(C)CCN1CCN(c2cc(-c3cccc(Cl)c3)nc3ccnn23)CC1	-1.53% (inactive)	–
C=CCC[C@@H](Cc1ccc(F)cc1)C(=O)OC[C@H](Cc1c[nH]c2ccccc12)NC(=O)[C@@H](CC=C)CC(=O)N(CCO)Cc1ccccc1	–	5.62 µM (active)
COc1ccc(-c2cc(NC=O)c3ncc(-c4ccccc4)n3c2)cc1OC	-34.1% (inactive)	–
Nc1ncnc2c1ncn2[C@@H]1O[C@H](CNC(=O)[C@H](N)Cc2cccnc2)[C@@H](O)[C@H]1O	-12% (inactive)	–
CCOP(=O)(OCC)C(Cc1ccccc1)N=C(c1ccccc1)c1ccccc1 (configuration not stated)	-21.5% (inactive)	–
O=C(c1ccccc1)N1CCN(C(=O)c2cc3nc(-c4ccccc4)cc(C(F)(F)F)n3n2)CC1	-32.8% (inactive)	–
CC(C)(C)OC(=O)N1CCN(C(=O)c2[nH]c(C(F)(F)F)nc2-c2ccccc2)CC1	6.95% (inactive)	–
CCCCS(=O)(=O)c1oc(-c2cccs2)nc1S(=O)(=O)c1ccccc1	–	3.16 µM (active)
C=CC(=O)Nc1ccc(Nc2ccnc(Nc3ccc(N4CCN(C)CC4)cc3)n2)cc1	–	14.1 µM (active)
CCOC(=O)[C@]12CCC=C1N(Cc1ccco1)C(=O)[C@H](CC(=O)NCc1cccc(C(F)(F)F)c1)C2	-31.8% (inactive)	–
CC1(C)[C@H](O[C@H]2O[C@H](C(=O)O)[C@@H](O)[C@H](O)[C@H]2O[C@@H]2O[C@H](C(=O)O)[C@@H](O)[C@H](O)[C@H]2O)CC[C@@]2(C)[C@H]1CC[C@]1(C)[C@H]2C(=O)C=C2[C@H]3C[C@@](C)(C(=O)O)CC[C@]3(C)CC[C@]21C	-18.3% (inactive)	–

Structure (SMILES)	activity change, negative = cytotoxicity	Potency
COc1cc(=O)n2c(c1C(=O)N(C)Cc1nccs1)CCN(Cc1ccc(Cl)cc1)CC2	2.64% (inactive)	–
COC(=O)C1CCCCN1Cc1ccc2c(c1)CN(Cc1cc(OC)c3c(c1)OCO3)CCO2 (configuration not stated)	-12.7% (inactive)	–
O=C(NCCOc1ccccc1)c1ccccc1F	-18.6% (inactive)	–
C=CC[C@H](CC(=O)OC(C)(C)C)C(=O)OC[C@H]1CCCN1C(=O)[C@H](CC=C)CC(=O)N(CCO)Cc1ccccc1	-32.5% (inactive)	–
O=C(O)C(=Cc1ccc([N+](=O)[O-])cc1)CCc1ccccc1	4.26% (inactive)	–
C=CC[C@@H](CC(=O)N[C@H](CO)Cc1ccccc1)C(=O)N[C@H](C)COC(=O)[C@@H](CC=C)Cc1ccc(F)cc1	-42.4% (inactive)	–
CC1=NNC(=O)C1CCC(=O)N/N=C(\C)c1ccc(Cl)cc1 (configuration not stated)	-20.8% (inactive)	–
CC(=O)O[C@H]1CC[C@@]2(C)C(=CC[C@@H]3[C@@H]2CC[C@]2(C)C(c4cccnc4)=CC[C@@H]32)C1	-2.28% (inactive)	–
NCCCNC(=S)NCCCN(Cc1ccc(Cl)cc1)c1ccc(Br)cn1	–	35.5 µM (active)
CCOC(=O)[C@]12CCCC=C1N(Cc1cccc3ccccc13)C(=O)[C@H](CC(=O)NCC13CC4CC(CC(C4)C1)C3)C2	-27.9% (inactive)	–
C=CC[C@@H](CC(=O)N[C@H](CO)Cc1ccccc1)C(=O)N[C@@H](COC(=O)[C@@H](CC=C)Cc1ccc(F)cc1)Cc1c[nH]c2ccccc12	-20.2% (inactive)	–
COc1cccc(CN(C)C(=O)CC[C@H]2O[C@@H](n3cnc4c(NC(=O)c5ccccc5)ncnc43)[C@H](O)[C@@H]2O)c1	-19.7% (inactive)	–
COc1cc(=O)n2c(c1C(=O)NC(C)c1ccco1)CCN(C(=O)c1cn3ccc(C)cc3n1)CC2 (configuration not stated)	-5.3% (inactive)	–
COc1ccc(C2=Nn3c(nnc3-c3ccccc3OC)SC2)cc1OC1CCCC1	–	15.8 µM (active)
COc1ccc(C2OC(CCc3ccccc3)Cc3[nH]c(=S)[nH]c(=O)c32)cc1 (configuration not stated)	-35.3% (inactive)	–
CCCNC(=O)c1cc2c(c(-c3cccc(-c4ccc(C#N)cc4)c3)n1)[C@@H](CCO)N(C(=O)CC)C2	-27.1% (inactive)	–
Cc1cnc(C)c(-c2cc(F)c3c(c2)CC(CNC(=O)c2cccc(Cn4cccn4)c2)O3)n1 (configuration not stated)	-19.6% (inactive)	–
COCc1c(C(=O)NC2CCCCC2)cnn1-c1nccc(-c2ccccc2OC)n1	1.68% (inactive)	–
CCc1noc(C)c1C(=O)NCCN1Cc2cc(OC)ccc2OC(CC)C1 (configuration not stated)	-3.48% (inactive)	–
CCc1ccc2c(c1)C1(NN=C(c3ccccc3)S1)C(=O)N2 (configuration not stated)	–	3.16 µM (active)
C=CC[C@@H](CC(=O)N[C@@H](CO)Cc1ccccc1)C(=O)NCCOC(=O)[C@@H](CC=C)CC(=O)OC(C)(C)C	-17.6% (inactive)	–
Cc1nc2nc(NCc3cccc(Br)c3)[nH]n2c(=O)c1Cc1ccccc1	-9.08% (inactive)	–
O=C(CC1N=C2c3ccccc3N=C(SCc3cccc(Cl)c3)N2C1=O)NCc1ccc2c(c1)OCO2 (configuration not stated)	–	31.6 µM (active)
COc1ccc(/C(C)=N\NC(=O)c2ccc(-c3ccccc3)cc2)c(F)c1	-19.8% (inactive)	–
OC[C@@H]1CN(Cc2ccncc2)C[C@H](n2cnc3c(N4CCN(c5ccccc5)CC4)ncnc32)O1	-36% (inactive)	–
COc1cccc(CNc2nc3cc(-c4csc5ccccc45)sc3c(=O)n2C)c1	-21.8% (inactive)	–
